Source: PubChem BioAssay (Tox21)
Inconclusive results are not listed. Calls of active or inactive are those of the source. Unless noted, calls come from the whole dose curve; as a rule, active = well fitted curve in the direction sought with a large enough effect in the repeat runs; inconclusive = weak or mixed curves; inactive = no such curve, though single readings can be large; an effect the other way counts as inactive or inconclusive.

Assays:
[1] = qHTS assay to identify aromatase inhibitors - cell viability counter screen (AID 743084); details: MCF-7 aro ERE viability, CellTiter-Fluor, 24 h; series mostly up to 70.3 µM;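 note: cells stimulated with testosterone during compound exposure; nearly all actives have a fitted effect of over 55% in size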; note: potency is the fitted concentration of half-maximal effect
[2] = target: Aryl hydrocarbon receptor (Homo sapiens) (UniProt P35869); assay: qHTS assay to identify small molecule that activate the aryl hydrocarbon receptor (AhR) signaling pathway (AID 743085); details: HepG2 AhR-luc (HG2L7.5c1), luciferase, 24 h; series mostly up to 70.3 µM; note: nearly all actives have a fitted effect of over 15% in size; note: potency is the fitted concentration of half-maximal effect;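 for activation: HG2L7.5c1 human HepG2 liver cells with stably integrated DRE-driven firefly reporter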
Sequence of Aryl hydrocarbon receptor (Homo sapiens) (P35869 whole entry, looked up): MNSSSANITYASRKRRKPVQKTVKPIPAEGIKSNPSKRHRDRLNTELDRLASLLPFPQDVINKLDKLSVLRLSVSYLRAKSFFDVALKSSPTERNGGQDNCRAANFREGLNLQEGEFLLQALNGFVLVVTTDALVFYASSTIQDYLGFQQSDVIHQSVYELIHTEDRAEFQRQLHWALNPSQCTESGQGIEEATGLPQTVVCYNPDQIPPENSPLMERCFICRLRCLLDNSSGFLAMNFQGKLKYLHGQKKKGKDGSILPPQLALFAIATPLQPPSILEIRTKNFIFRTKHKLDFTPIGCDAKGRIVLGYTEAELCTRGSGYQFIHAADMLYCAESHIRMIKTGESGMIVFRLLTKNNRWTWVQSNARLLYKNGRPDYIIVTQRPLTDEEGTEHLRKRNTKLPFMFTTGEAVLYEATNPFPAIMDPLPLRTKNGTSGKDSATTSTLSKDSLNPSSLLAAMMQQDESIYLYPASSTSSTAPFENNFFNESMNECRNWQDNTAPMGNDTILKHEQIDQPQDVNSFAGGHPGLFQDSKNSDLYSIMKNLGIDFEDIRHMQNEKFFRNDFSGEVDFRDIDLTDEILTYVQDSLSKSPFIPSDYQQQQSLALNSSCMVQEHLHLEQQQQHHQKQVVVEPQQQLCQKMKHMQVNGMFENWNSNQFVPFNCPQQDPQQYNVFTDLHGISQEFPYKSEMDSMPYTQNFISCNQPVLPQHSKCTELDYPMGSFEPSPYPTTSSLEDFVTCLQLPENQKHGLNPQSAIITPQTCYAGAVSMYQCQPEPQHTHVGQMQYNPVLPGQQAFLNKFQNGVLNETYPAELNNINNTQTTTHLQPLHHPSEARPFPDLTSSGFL
In short: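 HepG2 cells stably carrying a 20-DRE firefly luciferase reporter (HG2L7.5c1) treated with compound for 24 hr at 37C. Luciferase read by ONE-Glo luminescence, with CellTiter-Fluor viability read first.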

[3] = qHTS assay to identify small molecule that activate the aryl hydrocarbon receptor (AhR) signaling pathway - cell viability counter screen (AID 743086); details: HepG2-AhR-luc viability, CellTiter-Fluor, 24 h; series mostly up to 70.3 µM; note: nearly all actives have a fitted effect of over 45% in size; note: potency is the fitted concentration of half-maximal effect
In short: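 HepG2-AhR-luc (HG2L7.5c1) cells, 4000/well, were preincubated 5 h at 37C, exposed to compound in qHTS format for 24 hr at 37C, then given CellTiter-Fluor for 30 min; viability was read as fluorescence in the reporter wells.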

[4] = qHTS assay to identify small molecule antagonists of the peroxisome proliferator-activated receptor gamma (PPARg) signaling pathway - cell viability counter screen (AID 743194); details: PPARg-bla HEK293H viability, CellTiter-Glo luminescence, 17 h, co-treated with 50 nM rosiglitazone; series mostly up to 62.6 µM; note: nearly all actives have a fitted effect of over 55% in size; note: potency is the fitted concentration of half-maximal effect
In short: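 PPARg-UAS-bla HEK293H cells were plated, rested 5 h at 37 C, then treated with compounds plus rosiglitazone (50 nM final) for 17 h at 37 C; viability was then read by CellTiter-Glo luminescence after 30 min at room temperature.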

[5] = qHTS assay for small molecule agonists of the antioxidant response element (ARE) signaling pathway (AID 743202; active = well fitted activation curve with a large enough effect in the signal ratio in the repeat runs, not every such curve was filed as active; the % refers to the signal ratio); details: HepG2 ARE-bla reporter, beta-lactamase FRET, 16 h; series mostly up to 73.3 µM
In short: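 Following a 16 h, 37 C exposure of reporter HepG2 cells (ARE-driven beta-lactamase, 2,000 cells/well) to compounds, FRET substrate was applied for 2 h at room temperature and fluorescence intensity recorded.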

[6] = qHTS assay for small molecule agonists of the antioxidant response element (ARE) signaling pathway - cell viability counter screen (AID 743203; calls by dose curve; note: nearly all actives have a fitted effect of over 55% in size; note: potency is the fitted concentration of half-maximal effect); details: ARE-bla HepG2 viability, CellTiter-Glo luminescence, 16 h; series mostly up to 73.3 µM
In short: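 Viability counter screen: CellTiter-Glo luminescence, read after 30 min at room temperature, in ARE-bla HepG2 wells. Compound exposure lasted 16 h at 37C/5% CO2, following a 5 h pre-incubation of the cells after plating.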

[7] = qHTS assay for small molecule activators of the heat shock response signaling pathway - cell viability counter screen (AID 743209); details: HSE-bla HeLa viability, CellTiter-Glo luminescence, 5 h; series mostly up to 62.6 µM; note: nearly all actives have a fitted effect of over 50% in size
In short: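 Cytotoxicity counter screen run in the same wells as the heat-shock bla reporter assay: HeLa HSE-bla cells, 5 h compound exposure at 37 C, viability read by CellTiter-Glo luminescence.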

[8] = qHTS assay for small molecule activators of the heat shock response signaling pathway (AID 743210; active = well fitted activation curve with a large enough effect in the signal ratio in the repeat runs, with a control signal flat, not every such curve was filed as active; the % refers to the signal ratio); details: HeLa HSE-bla reporter, beta-lactamase ratio, 5 h; series mostly up to 62.6 µM
In short: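 Heat shock element–beta-lactamase HeLa reporter cells; qHTS with compounds for 5 h at 37 C; detection by FRET substrate fluorescence after 2.5 h at RT.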

[9] = target: Peroxisome proliferator-activated receptor gamma (Homo sapiens) (UniProt P37231); assay: qHTS assay to identify small molecule agonists of the peroxisome proliferator-activated receptor gamma (PPARg) signaling pathway (AID 743094; active = well fitted activation curve with a large enough effect in the signal ratio in the repeat runs, not every such curve was filed as active; the % refers to the signal ratio); details: HEK293H PPARg-UAS-bla, beta-lactamase FRET ratio, 17 h; series mostly up to 57 µM
Sequence of Peroxisome proliferator-activated receptor gamma (Homo sapiens) (P37231 whole entry, looked up): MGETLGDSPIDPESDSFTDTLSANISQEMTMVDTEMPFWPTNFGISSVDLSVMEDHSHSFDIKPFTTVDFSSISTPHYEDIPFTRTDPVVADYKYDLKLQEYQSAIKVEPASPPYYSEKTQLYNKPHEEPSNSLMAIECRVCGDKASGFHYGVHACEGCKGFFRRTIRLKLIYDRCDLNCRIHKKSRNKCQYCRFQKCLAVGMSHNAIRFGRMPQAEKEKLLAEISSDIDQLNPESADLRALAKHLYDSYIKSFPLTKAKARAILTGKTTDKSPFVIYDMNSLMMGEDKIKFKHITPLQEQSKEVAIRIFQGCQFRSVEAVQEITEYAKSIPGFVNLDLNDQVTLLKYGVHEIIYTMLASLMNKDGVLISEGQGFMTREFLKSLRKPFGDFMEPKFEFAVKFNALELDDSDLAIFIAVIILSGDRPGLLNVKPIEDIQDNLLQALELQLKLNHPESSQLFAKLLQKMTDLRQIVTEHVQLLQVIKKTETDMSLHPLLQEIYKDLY
In short: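 Agonist activity was taken from a beta-lactamase reporter (FRET substrate, 1 h at room temperature) in HEK293H cells carrying a PPARg UAS-bla construct. Compounds in DMSO were incubated 17 h at 37C after a 5 h cell pre-incubation.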

[10] = target: Peroxisome proliferator-activated receptor gamma (Homo sapiens) (UniProt P37231); assay: qHTS assay to identify small molecule antagonists of the peroxisome proliferator-activated receptor gamma (PPARg) signaling pathway (AID 743191; calls by dose curve; note: nearly all actives have a fitted effect of over 30% in size); details: HEK293H PPARg-UAS-bla, beta-lactamase ratio, antagonist, 17 h; series mostly up to 62.6 µM
In short: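 GeneBLAzer PPARg UAS-bla HEK293H cells carrying a UAS-driven beta-lactamase reporter were plated at 3000 cells/well, preincubated 5 h at 37C, then given compound for 17 h at 37C; LiveBLAzer B/G FRET substrate was read after 1 h at room temperature.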

Measured: Potency

CC1CC(OC(=O)C(O)c2ccccc2)CC(C)(C)N1C (stereo unspecified)
not listed: [9] | [10]
inactive: all other assays above

CC1(C)[C@H](C(=O)O)N2C(=O)C[C@H]2S1(=O)=O
not listed: [5] | [9] | [10]
inactive: all other assays above

O=c1[nH]c2ccc(Cl)cc2o1
not listed: [5] | [9] | [10]
inactive: all other assays above

CCC1(CO)COCOC1
inactive: [1] | [2] | [3] | [4] | [6] | [7]

C=C(C)[C@@H]1CCC2=CCC[C@@H](C)[C@]2(C)C1
inactive: [1] | [2] | [3] | [9] | [6]

CC(=O)NC1(c2cccc(F)c2)CCN(CC[C@@]2(c3ccc(Cl)c(Cl)c3)CN(c3ccccc3)C(=O)CO2)CC1
active: [1] 48.7 µM | [3] 43.4 µM | [4] 34.8 µM | [6] 19.4 µM
inactive: [2] | [7] | [8]

COC(=O)CCS
not listed: [9]
inactive: all other assays above

CC(CO)CO
not listed: [4] | [9] | [10]
inactive: all other assays above

CC(C)C=O
not listed: [8] | [9] | [10]
inactive: all other assays above

O=C(O)CCCCCCCCCCCBr
not listed: [5] | [9] | [10]
inactive: all other assays above

Cc1cccc(O)c1N
active: [2] 27.6 µM
not listed: [5] | [9] | [10]
inactive: all other assays above

C=Cc1ccc(S(=O)(=O)O)cc1
inactive: [1] | [2] | [3] | [9] | [7]

CCC(C)(C)OC
not listed: [3]
inactive: all other assays above
